# This is a sample that favours compounds with a hit; in the whole collection about 4.8% have one here.
# STAT1 act = activators of IFN-gamma induced STAT1 signaling | actives 2.6% (n = 200,000) | NIH 3T3 STAT1-luciferase reporter, luminescence; 100% = IFN-gamma alone, no compound | activation (% of control), % at 5.5 µM;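 active means activation above the screen-wide mean activation plus 3 SD, cut at about 130% in these data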;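 further: raw ratio to IFN-gamma control signal so 100% means no change and 0% no light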
# APP 5'UTR act = activates APP 5'UTR luciferase reporter; SH-SY5Y APP 5'UTR luciferase reporter, luminescence; zero percent = DMSO vehicle wells; actives 1% (n = 190,000); activation, % at 2 µM;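 active means activation above a set limit, based on mean plus 3 SD of controls, cut at about 140% in these data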
# APP transl inh = APP translation inhibition | AID 1285 | actives 0.82% (n = 190,000) | SH-SY5Y APP 5'UTR-luciferase reporter, luminescence | inhibition, % at 2 µM;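 active means inhibition above a set limit, derived from the sample mean plus 3 SD, cut at about 45% in these data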
# NF-kB expr up = NF-kB expression increase, human neuronal cells. NF-kB reporter expression; stronger effect = higher value. fold change at 12.5 µM. actives 1.6% (n = 190,000); in the data active means fold change above about 3.3
# Wee1 stabilizer = human Wee1 degradation inhibition, primary screen. P30291. HeLa Luc-Wee1K328M stability, luciferase luminescence; 100% = proteasome inhibitor MG132 effect. reporter increase, % at 5 µM. actives 1.2% (n = 220,000);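 active means activation above the mean of all tested compounds plus 3 SD, set per screening run, cut at about 8.8% in these data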;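 further: cells exposed to compound for 20 h before luminescence read; 0% = DMSO alone and 100% = MG132 at 30 µM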
# Target sequence (P30291 whole entry K328M): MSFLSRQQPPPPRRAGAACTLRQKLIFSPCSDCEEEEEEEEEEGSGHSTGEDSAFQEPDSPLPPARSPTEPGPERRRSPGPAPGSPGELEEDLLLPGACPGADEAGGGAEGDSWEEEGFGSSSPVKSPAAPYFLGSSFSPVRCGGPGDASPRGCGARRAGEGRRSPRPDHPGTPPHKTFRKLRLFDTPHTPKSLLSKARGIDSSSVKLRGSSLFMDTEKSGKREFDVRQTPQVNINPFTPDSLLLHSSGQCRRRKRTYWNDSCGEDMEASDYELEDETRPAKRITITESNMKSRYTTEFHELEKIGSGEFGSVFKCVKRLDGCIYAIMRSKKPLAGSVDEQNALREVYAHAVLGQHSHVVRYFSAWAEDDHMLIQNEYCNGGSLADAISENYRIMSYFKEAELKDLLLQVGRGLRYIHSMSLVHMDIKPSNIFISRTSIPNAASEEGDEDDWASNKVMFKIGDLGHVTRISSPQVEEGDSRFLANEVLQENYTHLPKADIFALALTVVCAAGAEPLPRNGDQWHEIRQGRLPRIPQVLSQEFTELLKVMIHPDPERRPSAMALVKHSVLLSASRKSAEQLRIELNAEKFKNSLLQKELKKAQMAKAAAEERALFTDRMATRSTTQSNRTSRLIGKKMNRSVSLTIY
# Hsp70 act = transcriptional activators of Hsp70; HeLa Hsp70 promoter luciferase reporter, luminescence; scaled: vehicle 0, proteasome-inhibitor control 100%; activation, % at 10 µM; actives 0.04% (n = 200,000);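 active means activation above the mean across all tested compounds plus 3 SD, cutoff set per campaign, cut at about 5.5% in these data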;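 further: 100% = MG132 at 30 µM as the positive control and 0% = DMSO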
# STAT1 act conf = STAT1 activation, confirmation assay; activation (% of control), % at 5.7 µM; NIH 3T3 STAT1-luciferase reporter, IFN-gamma potentiation, luminescence; 100% = IFN-gamma EC80 alone, no compound; shares compounds with STAT1 act; AID 1262; actives 97% (n = 1,200);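 active means activation above a set limit carried over from the earlier primary STAT1 screen, cut at about 140% in these data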;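 further: simple ratio to median IFN-gamma plus DMSO wells so 0% means no light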
# NFkB act = NF-kappaB activation in STAT1 activator counter-screen; shares compounds with STAT1 act; HEK293T NF-kB luciferase reporter, TNF-alpha stimulated, luminescence; 100% = TNF-alpha with vehicle only; activation (% of control), % at 5.7 µM; actives 43% (n = 1,200); AID 1306;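 active means activation above the mean of solvent-only control wells plus 3 SD, set per campaign, cut at about 130% in these data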;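 further: TNF-alpha given at a submaximal dose yielding about 80% of full reporter signal; values are well signal over median control so 100% means no change and 0% no light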
# STAT3 act 2 = human STAT3 activation in STAT1 activator counter-screen; actives 46% (n = 1,200); U3A cells STAT3-luciferase reporter, IL-6, luminescence; cells lack STAT1; 100 = IL-6 alone, no compound effect; shares compounds with STAT1 act; activation (% of control), % at 5.7 µM; AID 1316;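 active means activation above the solvent-only control well mean plus 3 SD, set per plate batch, cut at about 110% in these data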;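 further: 0% = no luminescence and 100% = median IL-6 plus DMSO wells; higher means more STAT3 reporter activation so hits are non-selective activators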
# The depositor's hits bear a star; / = not tested or not shown.
SMILES,STAT1 act,APP 5'UTR act,APP transl inh,NF-kB expr up,Wee1 stabilizer,Hsp70 act,STAT1 act conf,NFkB act,STAT3 act 2
CCN(CC)C1CCN(C(=O)CCc2nnc(CCc3ccccc3)o2)C1 (centres undefined),107,-18,18,/,5,0,/,/,/
COC(=O)c1ccc(OCCOc2ccccc2)cc1,101,34,-34,2.1,-2,0,/,/,/
O=C(NNC(=O)c1oc2ccccc2c1-n1cccc1)c1ccco1,97,-2,2,0.96,1,0,/,/,/
Cc1cc(C(=O)CN2C(=O)NC3(CCCCC3C)C2=O)c(C)n1Cc1cccs1 (centres undefined),155*,77,-77,1.4,1,0,175*,133,125*
COc1ccc(C2(O)CN(c3ccc(C)cc3)C3=[N+]2CCCC3)cc1 (centres undefined),76,-2,2,1.1,2,0,/,/,/
c1ccc2c(c1)Cn1c-2nc2ccccc21,158*,76,-76,4.7*,4,0,189*,129,95
Clc1ccccc1OCc1nc(-c2ccccn2)no1,168*,171*,-171,6.5*,1,0,225*,120,103
COc1ccc2oc(=N)c(C(=O)Nc3ccccc3)cc2c1,162*,133,-133,5.2*,4,0,196*,138*,136*
Cn1c(=O)c2c(nc(SCC(=O)N(C3CCCCC3)C3CCCCC3)n2C)n(C)c1=O,102,8,-8,/,0,0,/,/,/
CCn1c(-c2ccccc2)csc1=Nc1ccc(O)cc1,163*,152*,-152,/,0,0,172*,114,120*
COc1ccccc1OCC(=O)NNc1c2ccccc2nc2ccccc12,/,/,/,/,3,/,/,/,/
Cc1ccnc(NC(=O)c2sc3ccccc3c2Cl)c1,165*,148*,-148,3.6*,-1,0,130*,59,50
C=CCn1c(SCC(N)=O)nc2scc(-c3ccc(C)o3)c2c1=O,155*,167*,-167,2.8,4,0,202*,138*,129*
O=C(NCc1ccc2c(c1)OCO2)C1CCCN1S(=O)(=O)c1ccc(F)cc1 (centres undefined),/,/,/,/,-4,/,/,/,/
O=C(Nc1cccc(Cl)c1)Nc1nc(-c2ccccc2)cs1,99,34,-34,1.5,0,0,/,/,/
CSc1ccc(/C=N/NC(=O)c2sccc2C)cc1,192*,219*,-219,4.1*,1,0,249*,122,101
Cc1cccc(-c2nc(C#N)c(NC3CCCCC3)o2)c1,156*,136*,-136,2.8,6,0,174*,132,118*
Brc1ccc(NC2=Nc3ccccc3CC2)cc1,158*,99,-99,4.7*,1,1,187*,141*,101
CC(C)CSc1nnc2c(n1)[nH]c1ccccc12,153*,130,-130,4.8*,3,0,249*,113,89
Cc1ccc(NC(=S)N2CCOCC2)cc1,98,-12,12,1.3,-2,0,/,/,/
Cc1ccsc1C(=O)NNC(=O)C1C2C=CC(C2)C1C(=O)O (centres undefined),184*,154*,-154,1.4,10*,0,131*,125,106
COc1cccc(Cn2cccc(NC(=O)NC3CCCCC3)c2=O)c1,100,-3,3,0.96,-2,0,/,/,/
Cc1ccc(N=C/C(C(=O)C(F)(F)F)=C(\O)c2ccco2)cc1Cl,183*,136*,-136,6.1*,1,0,221*,125,144*

# Screening data: PubChem BioAssay, several laboratories
